Here are results for four molecules from PubChem BioAssay (Tox21).

Results filed as inconclusive are left out. Active and inactive are the calls of the source. Unless noted, the call rests on the fitted dose curve.

The nature of test [1]: Nuclear factor erythroid 2-related factor 2/antioxidant responsive element (Nrf2/ARE) small molecule agonists: qHTS cell viability counter screen in human keratinocytes (AID 1919968; active means well fitted cell-killing curve with a large enough effect in the repeat runs; further: nearly all actives have a fitted effect of over 55% in size). The settings on record: KeratinoSens HaCaT ARE cells viability, CellTiter-Fluor, 24 h; series mostly up to 92.4 µM. In a few lines: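 Cytotoxicity was multiplexed with the Nrf2/ARE luciferase assay in the same wells. Stably transfected HaCaT keratinocytes were treated with test compounds for 23 h at 37 C. Cell viability was then measured by CellTiter-Fluor fluorescence.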
On the technique in general: In qHTS, concentration-response curves come from the screen itself.

Test [2] can be described thus: Nuclear factor erythroid 2-related factor 2/antioxidant responsive element (Nrf2/ARE) small molecule agonists: luciferase reporter gene qHTS assay in human keratinocytes (AID 1919969). Further: nearly all actives have a fitted effect of over 35% in size. Further: potency means the concentration at half of the fitted maximal effect. The conditions noted are these: KeratinoSens HaCaT ARE-luciferase, luminescence, 24 h; series mostly up to 92.4 µM. For orientation: In a reporter assay the amount or activity of a reporter protein is the signal.

The target of test [3] is Gonadotropin-releasing hormone receptor (Homo sapiens) (UniProt P30968). The experiment in a line: Human gonadotropin-releasing hormone receptor (GnRHR) small molecule agonists, calcium flux assay in GnRHR-HEK293 cells (AID 1920063). Further: nearly all actives have a fitted effect of over 35% in size. The settings on record: calcium flux fluorescence, agonist mode; series mostly up to 57.6 µM. The method, boiled down: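 Agonist activity was measured as intracellular calcium flux in HEK293 cells engineered to stably express human GnRHR. After dye loading for 1 hour at 37 C, compounds in DMSO were added and fluorescence was followed for 3 minutes.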
In general terms: Calcium flux is commonly read through the fluorescence of an indicator in the cells.

Test [4] is described as follows: G protein-coupled receptor (GPCR) small molecule agonists, calcium flux assay: HEK293 wild type cell line counter screen (AID 1920065). The settings on record: HEK293 WT calcium flux, fluorescence, agonist mode; series mostly up to 57.6 µM. The method, boiled down:
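Seed cells, incubate 18 h (37 C, 5% CO2); add calcium dye, 1 h at 37 C; pin-transfer compounds, ATP control or DMSO; read fluorescence 480/540 nm each second for 3 min.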

Test [5] in a line: p53 small molecule agonists, cell-based qHTS assay with human liver microsomes (AID 1963577). The settings on record: HCT-116 p53RE-bla with human liver microsomes, ratio, 16 h; series mostly up to 66 µM. The method, boiled down: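 Fluorescence of the beta-lactamase reporter in p53RE-bla cells, detected with LiveBLAzer substrate (2 h, room temperature, dark), served as the read-out after 16 h compound exposure at 37 C with human liver microsomes and NADPH, each 0.5 mg/mL final.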

The nature of test [6]: p53 small molecule agonists, cell-based qHTS assay with rat liver microsomes (AID 1963578). The conditions noted are these: HCT-116 p53RE-bla, beta-lactamase ratio, 16 h; series mostly up to 66 µM. The method, boiled down: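 Cells carrying a p53 response element–beta-lactamase reporter were plated and rested 5 h, then dosed with compound in DMSO plus rat liver microsomes and NADPH, each at 0.5 mg/mL final. After 16 h at 37 C, LiveBLAzer substrate was added for 2 h.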

Test [7] is described as follows: p53 small molecule agonists, cell-based qHTS assay with human liver microsomes: qHTS cell viability counter screen (AID 1963579). Further: nearly all actives have a fitted effect of over 45% in size. The settings on record: p53RE-bla HCT-116 viability, ATP luminescence, 16 h, HLM; series mostly up to 66 µM. The method, boiled down: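 Cytotoxicity counter screen: p53RE-bla, 4,000 cells/well; 5 h settle, 37 C/5% CO2; cpd + HLM 0.5 mg/mL + NADPH 0.5 mg/mL (final); 16 h, 37 C; CellTiter-Glo, 30 min RT, luminescence.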

The nature of test [8]: p53 small molecule agonists, cell-based qHTS assay with rat liver microsomes: qHTS cell viability counter screen (AID 1963580). Further: nearly all actives have a fitted effect of over 45% in size. The settings on record: p53RE-bla HCT-116 + rat microsomes, ATP viability, 16 h; series mostly up to 66 µM. In a few lines: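 Cytotoxicity counter screen: intracellular ATP measured by CellTiter-Glo luminescence in the same wells as the beta-lactamase reporter read, on HCT-116 p53RE-bla cells exposed 16 h at 37 C to compounds with rat liver microsomes and NADPH, each 0.5 mg/mL final.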

Test [9] is described as follows: p53 small molecule agonists, cell-based qHTS assay: qHTS cell viability counter screen (AID 1963581). Further: nearly all actives have a fitted effect of over 45% in size. The settings on record: p53RE-bla HCT-116 viability, ATP luminescence, 16 h; series mostly up to 66 µM. The method, boiled down: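 Viability was counter-screened in parallel with the p53 agonist reporter by measuring intracellular ATP luminescence in the same HCT-116 p53RE-bla wells after 16 h compound treatment at 37 C.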

For test [10], the target named is 5-hydroxytryptamine receptor 2A (Homo sapiens) (UniProt P28223). The experiment in a line: 5-hydroxytryptamine receptor 2A (HTR2A) small molecule antagonists, cell-based qHTS assay (AID 1963586). Further: nearly all actives have a fitted effect of over 45% in size. The conditions noted are these: HTR2A-CHO cells, DOI-induced calcium flux, fluorescence; series mostly up to 61.5 µM. The method, boiled down: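 CHO cells stably expressing human HTR2A were plated for 18 h at 37 C, then loaded with calcium dye for 1 h. Compounds were preincubated 5 min at room temperature before DOI (4 nM solution) was added. Kinetic fluorescence was read for 3 min.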

Test [11] shares this target. The test can be described thus: 5-hydroxytryptamine receptor 2A (HTR2A) small molecule agonists, cell-based qHTS assay (AID 1963587). Further: nearly all actives have a fitted effect of over 30% in size. The conditions noted are these: HTR2A-CHO cells, calcium flux fluorescence, agonist mode; series mostly up to 76.8 µM. The method, boiled down: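 CHO cells stably expressing human HTR2A, plated 18 h, loaded with calcium dye 1 h at 37 C. Agonist mode: compounds added and intracellular calcium fluorescence recorded kinetically for 2 min at 1 sec intervals.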

Test [12] addresses Muscarinic acetylcholine receptor M1 (Homo sapiens) (UniProt P11229). The experiment in a line: Cholinergic receptor muscarinic 1 (CHRM1) small molecule antagonists, cell-based qHTS assay (AID 1963588). Further: nearly all actives have a fitted effect of over 40% in size. The settings on record: CHRM1-CHO antagonist mode, calcium flux fluorescence; series mostly up to 61.5 µM. In a few lines:
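Compounds were tested at 15 concentrations in three independent runs. Dye-loaded CHRM1-CHO cells were exposed 5 min at room temperature before stimulation by acetylcholine added at 50nM. Intracellular calcium was read kinetically on FDSS for 3 min.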

Test [13] shares this target. The test can be described thus: Cholinergic receptor muscarinic 1 (CHRM1) small molecule agonists, cell-based qHTS assay (AID 1963589). Further: nearly all actives have a fitted effect of over 35% in size. The settings on record: CHRM1-CHO cells, agonist mode, calcium flux fluorescence; series mostly up to 76.8 µM. In a few lines: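 Cells were plated and incubated 18 h at 37 C/5% CO2, loaded with calcium dye for 1 h at 37 C, then treated with compounds in DMSO. Fluorescence was recorded kinetically at 1 sec intervals.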

Test [14] can be described thus: cAMP Responsive Elements (CRE) small molecule agonists, cell-based qHTS assay (AID 1963590). The conditions noted are these: CRE-bla HEK293T, beta-lactamase FRET ratio, 3 h; series mostly up to 92.4 µM. In a few lines:
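Cells carrying a CRE-driven beta-lactamase reporter (HEK 293T) are seeded, incubated overnight (18 h), and treated with test compounds for 3 h at 37 C; reporter activity is then detected with a FRET substrate after 2 h at room temperature.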

The nature of test [15]: cAMP Responsive Elements (CRE) small molecule antagonists, cell-based qHTS assay (AID 1963591; active means well fitted inhibition curve with a large enough effect in the signal ratio in the repeat runs, not every such curve was filed as active; the % refers to the signal ratio). The conditions noted are these: CRE-bla HEK293T, beta-lactamase FRET ratio; series mostly up to 92.4 µM. The method, boiled down:
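Cells (CRE-bla HEK 293T, DMEM with 10% dialyzed FBS and 25 mM HEPES) are seeded and incubated 18 h. Compounds are added with NKH477 agonist at 0.25 uM final for 3 h, then FRET substrate for 2 h.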

Test [16] concerns the target Beta-2 adrenergic receptor (Homo sapiens) (UniProt P07550). The test can be described thus: Adrenergic beta2 receptor (ADRB2) small molecule antagonists, cell-based qHTS assay (AID 1963592). Further: nearly all actives have a fitted effect of over 50% in size. The settings on record: CHO-ADRB2 cells, isoproterenol-stimulated cAMP HTRF ratio, 0.5 h; series mostly up to 92.4 µM. In a few lines: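 Assay format: CHO-ADRB2 cells, 18-20hr seeding at 37C/5% CO2, then compound plus 1nM isoproterenol agonist mix for 0.5hr RT. Homogeneous time-resolved fluorescence cAMP detection after 1hr, expressed as 665/615 nm ratio.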

The target is the same in test [17]. The test can be described thus: Adrenergic beta2 receptor (ADRB2) small molecule agonists, cell-based qHTS assay (AID 1963593).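 Further: CHO cells stably overexpressing human ADRB2.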 The settings on record: CHO-ADRB2 cells, cAMP HTRF, 30 min; series mostly up to 92.4 µM. The method, boiled down:
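CHO cells stably over-expressing ADRB2 were plated overnight at 37C, then dosed with compounds plus a stimulation mix containing 100uM IBMX and 25uM Ro-20-1724 for 0.5hr at room temperature. cAMP was measured by HTRF competition, 1hr.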

Test [18] concerns the target D(2) dopamine receptor (Homo sapiens) (UniProt P14416). The test can be described thus: Dopamine D2 receptor (DRD2) small molecule antagonists, cell-based qHTS assay (AID 1963595; active means well fitted inhibition curve with a large enough effect in the signal ratio in the repeat runs, with a control signal flat; the % refers to the signal ratio). The settings on record: HEK293-DRD2 cAMP HTRF antagonist mode; series mostly up to 92.4 µM. In a few lines: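 HTRF cAMP read-out at 665 and 620 nm emission (340 nm excitation). Antagonist mode: compounds were tested against 12 nM quinpirole in DRD2-HEK293 cells, with 200 nM NKH477 raising cAMP and 0.1 mM Ro20-1724 blocking its breakdown.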

Test [19] shares this target. The test can be described thus: Dopamine D2 receptor (DRD2) small molecule agonists, cell-based qHTS assay (AID 1963594). Further: nearly all actives have a fitted effect of over 35% in size. The conditions noted are these: HEK293-DRD2 cAMP HTRF, agonist mode, 30 min; series mostly up to 92.4 µM. The method, boiled down: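 HEK293 cells stably expressing human DRD2, pre-treated with PDE inhibitor Ro20-1724 (0.1 mM final) and compound 10 min at room temperature, then stimulated with NKH477 (200nM […]) for 30 min. cAMP read by HTRF (665/620 nm).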

Chain of Muscarinic acetylcholine receptor M1 (Homo sapiens) (P11229 whole entry, looked up): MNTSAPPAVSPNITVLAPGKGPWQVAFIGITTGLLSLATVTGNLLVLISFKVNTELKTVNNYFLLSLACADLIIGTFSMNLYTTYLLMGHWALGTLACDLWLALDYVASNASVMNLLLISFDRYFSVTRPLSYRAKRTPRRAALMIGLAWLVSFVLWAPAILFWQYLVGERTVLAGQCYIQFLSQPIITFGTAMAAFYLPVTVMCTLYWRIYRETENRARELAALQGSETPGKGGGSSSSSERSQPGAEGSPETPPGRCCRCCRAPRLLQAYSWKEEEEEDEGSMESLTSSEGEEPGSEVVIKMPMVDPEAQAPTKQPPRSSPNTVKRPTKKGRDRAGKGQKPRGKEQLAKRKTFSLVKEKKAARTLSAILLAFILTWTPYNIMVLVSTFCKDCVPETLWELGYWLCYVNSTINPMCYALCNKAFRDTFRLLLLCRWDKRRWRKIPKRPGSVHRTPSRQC
Chain of 5-hydroxytryptamine receptor 2A (Homo sapiens) (P28223 whole entry, looked up): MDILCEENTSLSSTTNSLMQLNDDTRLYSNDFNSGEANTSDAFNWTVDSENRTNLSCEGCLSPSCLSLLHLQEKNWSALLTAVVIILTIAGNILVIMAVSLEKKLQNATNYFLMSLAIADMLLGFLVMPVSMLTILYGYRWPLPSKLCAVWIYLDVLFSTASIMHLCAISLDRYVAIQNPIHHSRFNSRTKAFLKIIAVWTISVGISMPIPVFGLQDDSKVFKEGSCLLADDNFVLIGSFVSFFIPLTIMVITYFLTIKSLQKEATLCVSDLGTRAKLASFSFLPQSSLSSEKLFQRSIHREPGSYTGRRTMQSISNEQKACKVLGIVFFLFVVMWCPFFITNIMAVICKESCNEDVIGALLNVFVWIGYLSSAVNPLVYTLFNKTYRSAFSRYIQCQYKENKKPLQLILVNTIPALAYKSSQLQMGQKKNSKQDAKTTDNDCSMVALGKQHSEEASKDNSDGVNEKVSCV
Chain of D(2) dopamine receptor (Homo sapiens) (P14416 whole entry, looked up): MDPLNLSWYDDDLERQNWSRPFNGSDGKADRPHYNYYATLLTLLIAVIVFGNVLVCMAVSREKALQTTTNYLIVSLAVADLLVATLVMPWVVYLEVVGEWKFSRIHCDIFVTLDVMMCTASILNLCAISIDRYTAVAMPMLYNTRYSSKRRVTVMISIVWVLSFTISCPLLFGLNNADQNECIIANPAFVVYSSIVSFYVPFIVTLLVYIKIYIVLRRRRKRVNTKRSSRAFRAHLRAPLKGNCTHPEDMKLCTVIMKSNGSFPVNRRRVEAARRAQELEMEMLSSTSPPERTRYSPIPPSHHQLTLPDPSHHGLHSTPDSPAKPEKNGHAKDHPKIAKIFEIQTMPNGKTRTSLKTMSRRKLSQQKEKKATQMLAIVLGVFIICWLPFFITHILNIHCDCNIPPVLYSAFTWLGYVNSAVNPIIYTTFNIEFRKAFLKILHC
Chain of Beta-2 adrenergic receptor (Homo sapiens) (P07550 whole entry, looked up): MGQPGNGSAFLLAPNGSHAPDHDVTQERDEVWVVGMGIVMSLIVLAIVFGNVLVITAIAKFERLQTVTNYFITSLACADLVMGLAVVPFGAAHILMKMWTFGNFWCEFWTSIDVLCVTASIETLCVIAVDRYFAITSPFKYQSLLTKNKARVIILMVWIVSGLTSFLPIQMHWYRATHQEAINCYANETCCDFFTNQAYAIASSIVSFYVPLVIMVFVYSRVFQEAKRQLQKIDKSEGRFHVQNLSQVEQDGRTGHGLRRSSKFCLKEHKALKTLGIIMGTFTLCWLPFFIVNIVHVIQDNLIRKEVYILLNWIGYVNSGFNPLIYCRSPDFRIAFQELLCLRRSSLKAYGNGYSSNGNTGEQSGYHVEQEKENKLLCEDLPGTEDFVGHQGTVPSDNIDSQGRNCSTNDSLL
Chain of Gonadotropin-releasing hormone receptor (Homo sapiens) (P30968 whole entry, looked up): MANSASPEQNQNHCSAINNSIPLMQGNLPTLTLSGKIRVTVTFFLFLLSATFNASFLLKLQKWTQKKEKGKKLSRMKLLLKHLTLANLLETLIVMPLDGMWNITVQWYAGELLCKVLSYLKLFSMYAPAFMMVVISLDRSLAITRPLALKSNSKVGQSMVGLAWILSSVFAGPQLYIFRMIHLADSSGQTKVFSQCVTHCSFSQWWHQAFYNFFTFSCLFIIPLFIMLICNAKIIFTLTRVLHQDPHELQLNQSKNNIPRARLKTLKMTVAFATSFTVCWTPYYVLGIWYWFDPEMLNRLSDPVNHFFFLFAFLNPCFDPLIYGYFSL

Consider `NCC1(Cc2noc(=O)[nH]2)CCCCC1`, for which the Potency entry in test [1], in [2], in test [3], in [4], in [5] and in test [6] was “inactive” throughout. The Potency result in test [7], in test [8], in test [9], in test [10], in [11] and in [12] was “inactive” in each case. The Potency entry in [13], in test [14], in [15], in test [16], in [17] and in [18] was “inactive” in each case.
In the case of `CCCCC/C=C/C=C/C=O`, the Potency result in test [1], in [3], in test [4], in [5], in test [6] and in test [7] was “inactive” in each case. Further, the Potency result in test [8], in [9], in test [10], in test [11], in [12] and in test [13] was “inactive” throughout. The Potency entry in test [14], in test [15], in test [16], in test [17] and in [19] was “inactive” throughout. Also, the Potency in test [2] is 61.1 µM (active).
Regarding `C=CC(=O)NCOCC(C)C`, the Potency result in [1], in test [2], in test [3], in test [4], in [5] and in [6] was “inactive” each time. In addition, the Potency entry in [7], in [8], in test [9], in test [10], in test [11] and in test [12] was “inactive” throughout. The Potency entry in test [13], in test [14], in [15], in test [16], in test [17] and in test [19] was “inactive” in each case. Moreover, the Potency entry in [18] was “inactive”.
For `CC(C)C1CCC(O)CC1` (centres undefined), the Potency result in test [1], in test [2], in test [3], in test [4], in [5] and in test [6] was “inactive” in each case. For the same molecule, the Potency entry in [7], in test [8], in [9], in test [10], in [11] and in test [12] was “inactive” each time. Also, the Potency result in test [13], in test [14], in [15], in [16], in test [17] and in test [19] was “inactive” in each case. The Potency entry in test [18] is “inactive”.
